Measured values taken from the supplement of paper PMC11732987, “Enantioselective OTUD7B fragment discovery through chemoproteomics screening and high-throughput optimisation” (Communications Chemistry, 2025).

Experiments:
Assay in all cases: log2 ratio of Biotin-Ahx-Ub-VS probe labelling (fragment/DMSO); higher = less target engagement (more negative = stronger competition), active = hit call of the paper (q ≤ 0.05, log2 ratio ≤ -1)
Settings in all cases: compound concentration: 200 uM; treatment time: 3 h
ALG13 = target: T1, ALG13 (UniProt Q9NP73)
T1 sequence (whole entry): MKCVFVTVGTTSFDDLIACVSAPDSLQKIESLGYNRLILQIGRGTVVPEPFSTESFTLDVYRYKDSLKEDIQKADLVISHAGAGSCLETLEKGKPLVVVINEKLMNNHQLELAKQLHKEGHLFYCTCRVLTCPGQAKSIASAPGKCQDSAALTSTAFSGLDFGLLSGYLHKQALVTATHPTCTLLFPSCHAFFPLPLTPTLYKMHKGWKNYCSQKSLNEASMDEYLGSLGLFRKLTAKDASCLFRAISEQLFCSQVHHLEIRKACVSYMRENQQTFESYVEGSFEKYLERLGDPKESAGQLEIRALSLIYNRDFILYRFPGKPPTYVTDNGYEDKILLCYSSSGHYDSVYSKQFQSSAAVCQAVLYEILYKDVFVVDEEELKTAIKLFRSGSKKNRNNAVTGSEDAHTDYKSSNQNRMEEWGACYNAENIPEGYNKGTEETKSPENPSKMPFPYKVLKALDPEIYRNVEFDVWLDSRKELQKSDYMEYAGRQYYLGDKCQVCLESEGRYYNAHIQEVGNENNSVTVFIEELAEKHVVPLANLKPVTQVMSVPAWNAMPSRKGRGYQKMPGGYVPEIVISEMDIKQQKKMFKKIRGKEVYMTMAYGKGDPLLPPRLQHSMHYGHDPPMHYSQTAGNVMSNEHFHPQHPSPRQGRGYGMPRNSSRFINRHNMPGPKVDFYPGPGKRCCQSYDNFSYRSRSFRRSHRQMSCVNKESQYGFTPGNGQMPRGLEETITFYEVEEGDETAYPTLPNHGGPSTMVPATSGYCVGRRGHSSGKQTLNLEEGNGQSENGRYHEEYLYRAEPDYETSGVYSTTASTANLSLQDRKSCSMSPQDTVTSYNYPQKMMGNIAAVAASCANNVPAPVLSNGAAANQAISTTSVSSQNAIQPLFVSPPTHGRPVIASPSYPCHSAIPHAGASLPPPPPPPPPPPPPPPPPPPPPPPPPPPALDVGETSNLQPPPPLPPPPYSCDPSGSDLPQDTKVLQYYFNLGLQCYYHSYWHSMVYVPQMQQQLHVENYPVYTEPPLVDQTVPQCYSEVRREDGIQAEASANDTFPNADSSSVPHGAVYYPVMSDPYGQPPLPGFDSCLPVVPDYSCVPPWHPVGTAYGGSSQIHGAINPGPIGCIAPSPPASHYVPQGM
Procedure, shortened: (§1)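 Average log2 ratios of fragment over vehicle were obtained by unpaired t-test from global-median-normalised Spectronaut label-free quantities. Proteins with ≥2 unique peptides were included. HEK293T lysate (495 µg per sample) was treated in triplicate with fragment at 200 µM or vehicle for 3 h, then with Biotin-Ahx-Ub-VS at 0.5 µM final for 1 h, and labelled DUBs were NeutrAvidin-enriched and run by diaPASEF LC-MS/MS.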

ATXN3 = ATXN3 (UniProt P54252)
ATXN3, sequence (P54252 whole entry): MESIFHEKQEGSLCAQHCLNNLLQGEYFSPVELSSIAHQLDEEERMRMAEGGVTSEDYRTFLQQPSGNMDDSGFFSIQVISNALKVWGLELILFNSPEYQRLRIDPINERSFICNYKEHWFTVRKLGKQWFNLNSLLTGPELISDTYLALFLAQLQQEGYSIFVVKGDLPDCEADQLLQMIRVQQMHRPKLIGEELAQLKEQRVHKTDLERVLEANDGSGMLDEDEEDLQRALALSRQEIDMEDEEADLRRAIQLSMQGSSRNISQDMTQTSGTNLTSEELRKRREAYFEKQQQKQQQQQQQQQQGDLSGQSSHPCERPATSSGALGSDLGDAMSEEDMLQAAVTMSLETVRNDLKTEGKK
Procedure, shortened: as §1

BAP1 = target: T2, BAP1 (UniProt Q92560)
T2 sequence (whole entry): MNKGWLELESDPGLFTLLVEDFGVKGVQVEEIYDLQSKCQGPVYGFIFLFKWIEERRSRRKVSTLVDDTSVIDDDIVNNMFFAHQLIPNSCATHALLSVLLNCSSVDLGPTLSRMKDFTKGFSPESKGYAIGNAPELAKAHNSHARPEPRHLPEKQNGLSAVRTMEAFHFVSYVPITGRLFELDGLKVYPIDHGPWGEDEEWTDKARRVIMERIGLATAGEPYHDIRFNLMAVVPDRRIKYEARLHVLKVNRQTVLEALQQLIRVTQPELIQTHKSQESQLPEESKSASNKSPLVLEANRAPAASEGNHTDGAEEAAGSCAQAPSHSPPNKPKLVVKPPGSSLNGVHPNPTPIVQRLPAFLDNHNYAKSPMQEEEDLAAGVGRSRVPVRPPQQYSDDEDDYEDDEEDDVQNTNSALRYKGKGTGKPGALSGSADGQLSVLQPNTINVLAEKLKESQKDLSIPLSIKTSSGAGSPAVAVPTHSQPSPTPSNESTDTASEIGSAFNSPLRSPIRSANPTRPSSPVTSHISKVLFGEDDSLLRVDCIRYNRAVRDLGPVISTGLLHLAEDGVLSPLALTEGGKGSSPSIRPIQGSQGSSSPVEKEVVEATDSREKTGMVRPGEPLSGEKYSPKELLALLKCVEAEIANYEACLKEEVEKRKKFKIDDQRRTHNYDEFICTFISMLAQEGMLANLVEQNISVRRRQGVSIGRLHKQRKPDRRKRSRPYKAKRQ
Procedure, shortened: as §1

EIF3F = EIF3F (UniProt O00303)
EIF3F, sequence (O00303 whole entry): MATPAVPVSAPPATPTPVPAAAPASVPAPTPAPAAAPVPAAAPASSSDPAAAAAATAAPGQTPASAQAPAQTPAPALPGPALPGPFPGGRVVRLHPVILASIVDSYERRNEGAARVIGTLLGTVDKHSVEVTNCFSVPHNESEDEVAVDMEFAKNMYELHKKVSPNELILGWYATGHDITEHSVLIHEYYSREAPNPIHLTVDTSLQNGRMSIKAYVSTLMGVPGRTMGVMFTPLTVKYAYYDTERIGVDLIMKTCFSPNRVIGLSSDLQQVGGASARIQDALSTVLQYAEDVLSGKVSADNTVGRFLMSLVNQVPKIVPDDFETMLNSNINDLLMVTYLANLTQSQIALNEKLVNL
Procedure, shortened: as §1

EIF3H = EIF3H (UniProt O15372)
EIF3H, sequence (O15372 whole entry): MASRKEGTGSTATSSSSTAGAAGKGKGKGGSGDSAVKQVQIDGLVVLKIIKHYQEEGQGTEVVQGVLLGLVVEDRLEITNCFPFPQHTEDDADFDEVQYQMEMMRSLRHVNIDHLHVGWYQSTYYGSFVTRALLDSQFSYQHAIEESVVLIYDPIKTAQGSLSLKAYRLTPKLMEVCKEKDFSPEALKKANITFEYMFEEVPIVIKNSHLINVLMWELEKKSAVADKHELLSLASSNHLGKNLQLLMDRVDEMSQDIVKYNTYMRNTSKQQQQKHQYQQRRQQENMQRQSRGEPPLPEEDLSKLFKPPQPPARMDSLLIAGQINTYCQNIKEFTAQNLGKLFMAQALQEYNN
Procedure, shortened: as §1

FAM105A = target: T3, FAM105A (UniProt Q9NUU6)
T3 sequence (whole entry): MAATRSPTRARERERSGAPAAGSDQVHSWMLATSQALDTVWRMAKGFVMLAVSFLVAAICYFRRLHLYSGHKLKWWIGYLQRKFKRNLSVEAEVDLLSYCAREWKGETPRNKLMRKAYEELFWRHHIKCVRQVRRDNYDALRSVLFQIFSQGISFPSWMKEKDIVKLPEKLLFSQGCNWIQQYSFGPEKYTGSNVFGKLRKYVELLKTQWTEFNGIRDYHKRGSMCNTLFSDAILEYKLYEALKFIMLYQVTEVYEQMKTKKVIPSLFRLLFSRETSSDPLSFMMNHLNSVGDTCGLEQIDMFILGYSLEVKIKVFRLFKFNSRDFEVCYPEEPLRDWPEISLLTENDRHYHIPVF
Procedure, shortened: as §1

OTUB1 = OTUB1 (UniProt Q96FW1)
OTUB1, sequence (Q96FW1 whole entry): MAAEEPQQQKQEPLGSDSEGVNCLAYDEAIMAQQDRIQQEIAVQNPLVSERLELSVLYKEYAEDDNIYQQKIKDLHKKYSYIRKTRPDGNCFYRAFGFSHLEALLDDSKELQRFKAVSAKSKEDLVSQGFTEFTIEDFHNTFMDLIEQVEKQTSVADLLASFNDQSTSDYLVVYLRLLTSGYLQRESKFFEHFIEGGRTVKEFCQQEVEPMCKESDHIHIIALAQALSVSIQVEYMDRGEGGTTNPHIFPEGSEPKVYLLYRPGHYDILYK
Procedure, shortened: as §1

OTUD4 = target: T4, OTUD4 (UniProt Q01804)
T4 sequence (whole entry): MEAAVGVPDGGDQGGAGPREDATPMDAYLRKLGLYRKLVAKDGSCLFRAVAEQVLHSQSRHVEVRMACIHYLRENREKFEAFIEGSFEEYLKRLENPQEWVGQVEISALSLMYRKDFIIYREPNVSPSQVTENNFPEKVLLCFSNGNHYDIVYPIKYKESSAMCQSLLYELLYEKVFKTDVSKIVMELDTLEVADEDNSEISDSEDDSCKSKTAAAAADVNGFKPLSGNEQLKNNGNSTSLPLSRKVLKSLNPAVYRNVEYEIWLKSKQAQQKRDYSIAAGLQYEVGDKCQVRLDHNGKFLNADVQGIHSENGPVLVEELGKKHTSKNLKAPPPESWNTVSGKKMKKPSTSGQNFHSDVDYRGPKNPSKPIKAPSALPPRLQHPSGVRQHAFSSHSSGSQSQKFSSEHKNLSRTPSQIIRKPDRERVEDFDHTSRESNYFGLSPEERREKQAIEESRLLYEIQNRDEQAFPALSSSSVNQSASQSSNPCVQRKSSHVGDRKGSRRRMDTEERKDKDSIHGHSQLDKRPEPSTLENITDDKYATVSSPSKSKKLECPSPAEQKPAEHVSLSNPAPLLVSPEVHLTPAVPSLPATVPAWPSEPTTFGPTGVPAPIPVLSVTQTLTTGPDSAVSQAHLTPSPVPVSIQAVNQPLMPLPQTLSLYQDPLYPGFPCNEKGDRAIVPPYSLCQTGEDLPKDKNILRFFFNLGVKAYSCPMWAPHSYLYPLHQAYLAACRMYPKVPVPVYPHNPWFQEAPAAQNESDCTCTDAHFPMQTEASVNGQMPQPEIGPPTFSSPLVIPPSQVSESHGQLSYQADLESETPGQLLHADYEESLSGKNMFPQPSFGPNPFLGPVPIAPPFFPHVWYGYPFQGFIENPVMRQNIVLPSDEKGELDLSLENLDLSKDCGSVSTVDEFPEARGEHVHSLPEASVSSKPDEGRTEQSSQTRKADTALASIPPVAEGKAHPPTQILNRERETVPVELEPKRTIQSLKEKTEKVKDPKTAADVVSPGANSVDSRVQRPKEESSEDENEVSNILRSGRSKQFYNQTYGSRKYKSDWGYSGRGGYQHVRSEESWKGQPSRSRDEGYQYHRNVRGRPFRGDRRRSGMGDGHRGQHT
Procedure, shortened: as §1

OTUD5 = target: T5, OTUD5 (UniProt Q96G74)
T5 sequence (whole entry): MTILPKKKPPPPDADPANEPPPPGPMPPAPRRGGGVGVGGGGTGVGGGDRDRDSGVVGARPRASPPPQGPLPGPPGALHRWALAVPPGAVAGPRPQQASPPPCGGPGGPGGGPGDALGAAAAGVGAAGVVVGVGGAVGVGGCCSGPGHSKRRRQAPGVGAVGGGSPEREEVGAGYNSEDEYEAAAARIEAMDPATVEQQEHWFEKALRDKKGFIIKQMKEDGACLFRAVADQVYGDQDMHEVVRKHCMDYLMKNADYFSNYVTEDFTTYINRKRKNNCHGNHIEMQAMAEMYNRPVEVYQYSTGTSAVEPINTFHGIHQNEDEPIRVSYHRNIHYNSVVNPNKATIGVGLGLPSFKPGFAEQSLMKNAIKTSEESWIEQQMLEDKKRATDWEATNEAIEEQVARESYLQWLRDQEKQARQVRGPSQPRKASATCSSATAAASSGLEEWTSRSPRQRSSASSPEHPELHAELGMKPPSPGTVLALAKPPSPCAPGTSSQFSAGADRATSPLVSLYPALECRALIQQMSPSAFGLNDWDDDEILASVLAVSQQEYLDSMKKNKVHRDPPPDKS
Procedure, shortened: as §1

Measured: log2 ratio of Biotin-Ahx-Ub-VS probe labelling

Cl.O=C(CCl)NCCc1ncc(F)cc1F
active: BAP1 -1.21
inactive: ALG13 0.103 | ATXN3 -0.404 | EIF3F -0.289 | EIF3H 0.21 | FAM105A 0.131 | OTUB1 -0.111 | OTUD4 -0.506 | OTUD5 -0.474
